PubChem BioAssay AID1159580 (chemical genetic matrix, 2015)
The whole screen tested about 5,500 compounds, of which about 2,000 (36%) were called active. Not shown: some 18% with an inconclusive outcome. No stated cut-off is given here; in the data, active means normalized growth mostly below about 0.91 (no sharp cut-off); inconclusive means no clear call, values can overlap the other calls; inactive means mostly above about 0.92. The list shows a part of the results.

Assay: chemical genetic growth profiling, strain panel (AID 1159580);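 further: tested at 20 µM; growth read once vehicle control cultures reached saturation at 30 °C; 1 = growth at the plate median or of vehicle wells; lower values mean less growth of the strain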
Conditions: growth OD
[1] = S. cerevisiae deletion strains, locus YDL101C, strain DUN1, hits give low values
[2] = S. cerevisiae deletion strains, locus YHR030C, strain SLT2, hits give low values

Measured: normalized growth

O=S(=O)(Nc1ccccc1Sc1c(Cl)cncc1Cl)c1ccc(Cl)cc1
inactive: S. cerevisiae deletion strains, locus YAR019C, strain CDC15, hits give low values 0.981 | S. cerevisiae deletion strains, locus YBL105C, strain PKC1, hits give low values 0.987 | S. cerevisiae deletion strains, locus YBR135W, strain CKS1, hits give low values 0.985 | S. cerevisiae deletion strains, locus YBR136W, strain MEC1, hits give low values 0.987 | S. cerevisiae deletion strains, locus YBR160W, strain CDC28, hits give low values 0.988 | S. cerevisiae deletion strains, locus YDL017W, strain CDC7, hits give low values 0.986 | S. cerevisiae deletion strains, locus YDL028C, strain MPS1, hits give low values 0.995 | [1] 0.973 | S. cerevisiae deletion strains, locus YDL108W, strain KIN28, hits give low values 0.985 | S. cerevisiae deletion strains, locus YDL132W, strain cdc53, hits give low values 0.974 | S. cerevisiae deletion strains, locus YDL214C, strain PRR2, hits give low values 1 | S. cerevisiae deletion strains, locus YDR052C, strain DBF4, hits give low values 0.984 | S. cerevisiae deletion strains, locus YDR054C, strain cdc34, hits give low values 0.974 | S. cerevisiae deletion strains, locus YDR226W, strain ADK1, hits give low values 0.985 | S. cerevisiae deletion strains, locus YDR477W, strain SNF1, hits give low values 0.99 | S. cerevisiae deletion strains, locus YER123W, strain YCK3, hits give low values 1 | S. cerevisiae deletion strains, locus YER133W, strain GLC7, hits give low values 1 | S. cerevisiae deletion strains, locus YFL009W, strain cdc4, hits give low values 0.98 | S. cerevisiae deletion strains, locus YFL029C, strain CAK1, hits give low values 0.985 | S. cerevisiae deletion strains, locus YFR003C, strain YPI1, hits give low values 0.98 | S. cerevisiae deletion strains, locus YFR019W, strain FAB1, hits give low values 0.998 | S. cerevisiae deletion strains, locus YFR028C, strain CDC14, hits give low values 0.986 | S. cerevisiae deletion strains, locus YGR040W, strain KSS1, hits give low values 0.993 | S. cerevisiae deletion strains, locus YGR052W, strain FMP48, hits give low values 1.07 | S. cerevisiae deletion strains, locus YGR092W, strain DBF2, hits give low values 0.988 | [2] 1.13 | S. cerevisiae deletion strains, locus YHR079C, strain IRE1, hits give low values 1 | S. cerevisiae deletion strains, locus YHR082C, strain KSP1, hits give low values 1.27 | S. cerevisiae deletion strains, locus YHR205W, strain SCH9, hits give low values 0.981 | S. cerevisiae deletion strains, locus YIL147C, strain SLN1, hits give low values 0.988 | S. cerevisiae deletion strains, locus YJL095W, strain BCK1, hits give low values 0.974 | S. cerevisiae deletion strains, locus YJL128C, strain PBS2, hits give low values 0.916 | S. cerevisiae deletion strains, locus YJL157C, strain FAR1, hits give low values 0.997 | S. cerevisiae deletion strains, locus YJR016C, strain ILV3, hits give low values 0.974 | S. cerevisiae deletion strains, locus YJR066W, strain TOR1 (second series), hits give low values 1 | S. cerevisiae deletion strains, locus YJR066W, strain TOR1, hits give low values 1.26 | S. cerevisiae deletion strains, locus YKL048C, strain ELM1, hits give low values 0.955 | S. cerevisiae deletion strains, locus YKL067W, strain YNK1, hits give low values 0.978 | S. cerevisiae deletion strains, locus YKL101W, strain HSL1, hits give low values 0.958 | S. cerevisiae deletion strains, locus YKL193C, strain SDS22, hits give low values 0.977 | S. cerevisiae deletion strains, locus YKL203C, strain TOR2, hits give low values 1.06 | S. cerevisiae deletion strains, locus YLR113W, strain HOG1, hits give low values 0.995 | S. cerevisiae deletion strains, locus YLR133W, strain CKI1, hits give low values 0.979 | S. cerevisiae deletion strains, locus YLR403W, strain SFP1, hits give low values 1 | S. cerevisiae deletion strains, locus YML070W, strain DAK1, hits give low values 0.995 | S. cerevisiae deletion strains, locus YMR001C, strain CDC5, hits give low values 0.984 | S. cerevisiae deletion strains, locus YMR205C, strain PFK2 (second series), hits give low values 0.998 | S. cerevisiae deletion strains, locus YMR277W, strain FCP1, hits give low values 0.978 | S. cerevisiae deletion strains, locus YNL006W, strain LST8, hits give low values 0.982 | S. cerevisiae deletion strains, locus YNL020C, strain ARK1, hits give low values 0.978 | S. cerevisiae deletion strains, locus YNL161W, strain CBK1, hits give low values 0.98 | S. cerevisiae deletion strains, locus YNL183C, strain NPR1, hits give low values 0.961 | S. cerevisiae deletion strains, locus YNL207W, strain RIO2, hits give low values 0.985 | S. cerevisiae deletion strains, locus YNL222W, strain SSU72, hits give low values 0.994 | S. cerevisiae deletion strains, locus YNL307C, strain MCK1 (second series), hits give low values 0.978 | S. cerevisiae deletion strains, locus YOL078W, strain AVO1, hits give low values 0.96 | S. cerevisiae deletion strains, locus YOL136C, strain PFK27, hits give low values 1 | S. cerevisiae deletion strains, locus YOR061W, strain CKA2, hits give low values 0.991 | S. cerevisiae deletion strains, locus YOR119C, strain RIO1, hits give low values 1.01 | S. cerevisiae deletion strains, locus YOR231W, strain MKK1, hits give low values 0.998 | S. cerevisiae deletion strains, locus YOR329C, strain SCD5, hits give low values 0.989 | S. cerevisiae deletion strains, locus YPL031C, strain PHO85, hits give low values 0.995 | S. cerevisiae deletion strains, locus YPL153C, strain RAD53, hits give low values 0.994 | S. cerevisiae deletion strains, locus YPL204W, strain HRR25, hits give low values 1 | S. cerevisiae deletion strains, locus YPL209C, strain IPL1, hits give low values 0.99 | S. cerevisiae deletion strains, locus YPL256C, strain CLN2, hits give low values 0.97 | S. cerevisiae deletion strains, locus YPR025C, strain CCL1, hits give low values 0.992 | S. cerevisiae deletion strains, locus YPR106W, strain ISR1, hits give low values 0.968 | S. cerevisiae deletion strains, locus YPR111W, strain DBF20, hits give low values 0.959 | S. cerevisiae deletion strains, strain NNK1, hits give low values 0.963 | S. cerevisiae deletion strains, strain TSCII, hits give low values 0.985

CCSc1ncccc1C(=O)N[C@@H](CCSC)C(=O)OC
inactive: S. cerevisiae deletion strains, locus YAL013W, strain DEP1, hits give low values 0.994 | S. cerevisiae deletion strains, locus YBR229C, strain ROT2, hits give low values 0.996 | [1] 0.98 | S. cerevisiae deletion strains, locus YDR150W, strain NUM1, hits give low values 0.906 | S. cerevisiae deletion strains, locus YEL061C, strain CIN8, hits give low values 1.02 | S. cerevisiae deletion strains, locus YGR078C, strain PAC10, hits give low values 0.993 | S. cerevisiae deletion strains, locus YGR229C, strain SMI1, hits give low values 1 | [2] 0.979 | S. cerevisiae deletion strains, locus YHR087W, strain rtc3, hits give low values 1 | S. cerevisiae deletion strains, locus YJR043C, strain POL32, hits give low values 0.98 | S. cerevisiae deletion strains, locus YJR075W, strain HOC1, hits give low values 1.01 | S. cerevisiae deletion strains, locus YKL190W, strain CNB1, hits give low values 1.01 | S. cerevisiae deletion strains, locus YLR039C, strain RIC1, hits give low values 1 | S. cerevisiae deletion strains, locus YLR058C, strain SHM2 (second series), hits give low values 1.01 | S. cerevisiae deletion strains, locus YLR085C, strain ARP6, hits give low values 1.04 | S. cerevisiae deletion strains, locus YLR262C, strain YPT6, hits give low values 1.02 | S. cerevisiae deletion strains, locus YML094W, strain GIM5, hits give low values 1.03 | S. cerevisiae deletion strains, locus YMR219W, strain ESC1, hits give low values 1.01 | S. cerevisiae deletion strains, locus YMR263W, strain SAP30, hits give low values 1.01 | S. cerevisiae deletion strains, locus YMR307W, strain GAS1, hits give low values 1.02 | S. cerevisiae deletion strains, locus YNL153C, strain GIM3, hits give low values 0.999 | S. cerevisiae deletion strains, locus YNL298W, strain CLA4 (second series), hits give low values 1.01 | S. cerevisiae deletion strains, locus YNL322C, strain KRE1, hits give low values 1.01 | S. cerevisiae deletion strains, locus YNR030W, strain Alg12, hits give low values 0.997 | S. cerevisiae deletion strains, locus YOL006C, strain TOP1, hits give low values 1 | S. cerevisiae deletion strains, locus YPL055C, strain LGE1, hits give low values 1.09 | S. cerevisiae deletion strains, locus YPL241C, strain CIN2, hits give low values 1.01 | S. cerevisiae deletion strains, locus YPR135W, strain CTF4, hits give low values 0.91 | S. cerevisiae strains, strain wild type, hits give low values 1
